From PubChem BioAssay come the findings set out here.

Where “and” joins values, the source holds several entries; their conditions need not be identical. Identical values can stand only once. The source holds several records for some structures; these can differ, active in one and inactive in another. Calls of active or inactive are those of the source. Unless noted, how the calls were made is not given here.

The term viability denotes the share of living cells, or the viability signal relative to a control.

System in the first assay: not listed separately
The assay is described as follows: hESC survival regulators, cell-based (AID 493140).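 Further: cells exposed to compounds for four days before counting.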 The conditions noted are these: human embryonic stem cell survival screen; stronger effect = higher value.
Turning to `C[C@@H]1CC[C@H]2[C@@H](C)C(=O)O[C@@H]3OC4(C)CC[C@@H]1[C@]32OO4`, the survival is 4.67 (inactive).
Still for that read-out and setting: the value for `CC[C@]12CCCN3CCc4c(n(c5ccccc45)[C@](O)(C(=O)OC)C1)[C@@H]32` was 6.25 (inactive).
Same read-out and setting: then `C=C1C2CC[C@H]3[C@]4(C)C[C@H](OC5OC(CO)C(OS(=O)(=O)O)C(OS(=O)(=O)O)C5OC(=O)CC(C)C)C[C@@H](C(=O)O)[C@H]4CC[C@]3(C2)[C@H]1O` (stereo not given in full), with 8.25 (inactive).

System in the next assay: not listed separately
Description: liver-stage malaria parasite growth inhibition, primary screen, cell-based, HepG2, luciferase luminescence, HepG2 viability (AID 624349; in the data active means parasite load remaining mostly below about 12%, no sharp cut-off; inactive means mostly above about 10%;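 further: 100% = mean of DMSO negative control wells on the same plate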). The following applies: P. berghei liver stage in HepG2, luciferase luminescence, concentration not given here; parasite load remaining: stronger effect = lower value; viability: measured here: HepG2 viability without parasites.
As for `C[C@@H]1CC[C@H]2[C@@H](C)C(=O)O[C@@H]3OC4(C)CC[C@@H]1[C@]32OO4`, the viability amounted to 72.2% and the parasite load remaining is 71.2% (inactive).
For `CNC(Cc1c[nH]c2ccccc12)C(=O)O` (stereo not given), the viability was 73.8% and the parasite load remaining was 105% (inactive).
In the same order, the values of `C[C@]12CCC3C(CC[C@H]4CC(=O)CC[C@]34C)C1CCC2=O` (stereo not given in full) are 96.1% and 63.7% (inactive).
For `COc1ccc2c(c1)[C@]13CCCC[C@H]1[C@H](C2)N(C)CC3` the same measures were 71.2% and 84.3% (inactive).
As for `O=C1OCCN1/N=C/c1ccc([N+](=O)[O-])o1`, the parasite load remaining was 1.08% (active) and 4.96% (inactive); the viability is 58.1% and 96.5%.
In the case of `C[C@@H]1C(=O)OC2[C@H](O)C34[C@@H]5OC(=O)[C@@]3(O[C@@H]3OC(=O)[C@H](O)[C@@]34[C@H](C(C)(C)C)[C@H]5O)[C@]21O` (stereo not given in full), the viability is 70.9% and the parasite load remaining is 84.4% (inactive).
On to `O=C1CC2OCC=C3CN4CC[C@]56c7ccccc7N1C5[C@H]2[C@H]3CC46` (stereo not given in full), for which the parasite load remaining is 113% (inactive) and 54.7% (inactive); the viability was 71.9% and 95.5%.
With `COc1ccc2c(c1OC)C(=O)O[C@@H]2[C@@H]1c2cc3c(cc2CCN1C)OCO3`, the viability worked out at 68.5% and the parasite load remaining was 190% (inactive).
In the same order, the values of `CCC(C)C(=O)O[C@H]1[C@H](O)C2C(CN3CC(C)CCC3[C@@]2(C)O)C2C[C@]34O[C@]5(O)C(OC(=O)C(C)(O)C(C)O)CC[C@@]3(C)C5C(OC(C)=O)[C@@H](OC(C)=O)C4[C@@]21O` (stereo not given in full) are 68.5% and 75% (inactive).
For `C/C=C(\C)C(=O)O[C@H]1C[C@@H](OC(C)=O)[C@@]2(C(=O)OC)CO[C@@H]3C2[C@]12CO[C@](O)(C(=O)OC)[C@H]2[C@](C)(C12O[C@@]1(C)[C@H]1C[C@@H]2OC2OC=C[C@@]21O)[C@@H]3O` (stereo not given in full), the viability came out at 97.8% and the parasite load remaining is 62.6% (inactive).
Consider `CNC(C)[C@@H]1CC[C@@H](N)[C@@H](OC2[C@@H](N)C[C@@H](N)[C@H](OC3OC[C@](C)(O)[C@H](NC)[C@H]3O)[C@H]2O)O1` (stereo not given in full), for which the parasite load remaining is 99.6% (inactive) and 66.4% (inactive); the viability was 74.9% and 95.7%.
Turning to `COc1ccc2c(c1OC)C(=O)O[C@H]2[C@H]1c2cc3c(cc2CCN1C)OCO3`, the viability was 70.9% and the parasite load remaining was 124% (inactive).
For the compound `C[C@@H]1CC[C@@]2(NC1)O[C@H]1C[C@H]3C4CC=C5C[C@@H](O)CC[C@]5(C)C4CC[C@]3(C)C1[C@@H]2C` (stereo not given in full), the viability amounted to 93.1% and the parasite load remaining was 57% (inactive).

Another assay deals with Aerobactin synthetase IucA (Klebsiella pneumoniae hvKP1). The assay is described as follows: Biochemical IucA enzyme inhibition primary screen of the Spectrum library (AID 1346200).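 Further: 100% = wells without compound and 0% = wells lacking enzyme.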 The conditions noted are these: malachite green pyrophosphate, A620, at 8 µM, stronger effect = lower value.
Consider `O=C(NC(=O)c1ccccc1Cl)Nc1ccc(OC(F)(F)F)cc1`, for which the activity remaining is 118% (inactive).
Same read-out and setting: the value for `C=C[C@@H]1C2=CCOC(=O)C2=CO[C@H]1O[C@@H]1O[C@H](CO)[C@@H](O)[C@H](O)[C@H]1O` was 126% (inactive); that for `C[C@@H]1CC[C@H]2[C@@H](C)C(=O)O[C@@H]3OC4(C)CC[C@@H]1[C@]32OO4` was 86.3% (inactive).
On the same count and under the same terms, the value for `CNC(Cc1c[nH]c2ccccc12)C(=O)O` (stereo not given) was 108% (inactive); that for `CO[C@H]1[C@H](O)[C@H](O[C@H]2CC[C@]3(C)C4CC[C@]5(C)C(C6=CC(=O)OC6)CC[C@]5(O)C4CC[C@@H]3C2)O[C@@H](C)[C@@H]1O` (stereo not given in full) was 93.6% (inactive).
As for `CC1(C)N([O-])[N+](=O)C1(C)Br` (stereo not given), the activity remaining is 96.6% (inactive).
The same measure, in the same setting: then `C[C@]12CCC3C(CC[C@H]4CC(=O)CC[C@]34C)C1CCC2=O` (stereo not given in full), with 94.5% (inactive); and `COc1ccc2c(c1)[C@]13CCCC[C@H]1[C@H](C2)N(C)CC3`, with 115% (inactive).
Regarding `O=C1OCCN1/N=C/c1ccc([N+](=O)[O-])o1`, the activity remaining was 104% (inactive).
Take `C[C@@H]1C(=O)OC2[C@H](O)C34[C@@H]5OC(=O)[C@@]3(O[C@@H]3OC(=O)[C@H](O)[C@@]34[C@H](C(C)(C)C)[C@H]5O)[C@]21O` (stereo not given in full): the activity remaining is 116% (inactive).
Consider `CC(=O)C1=C(O)C2C3c4c[nH]c5cccc(c45)CC3C(C)(C)N2C1=O` (stereo not given), for which the activity remaining was 102% (inactive).
With `CC[C@]12CCCN3CCc4c(n(c5ccccc45)[C@](O)(C(=O)OC)C1)[C@@H]32`, the activity remaining is 115% (inactive).
On the same count and under the same terms, then `CC1(C)C2C[C@@H](O)[C@]3(C)C(CC[C@@]4(C)[C@H](c5ccoc5)OC(=O)[C@H]5O[C@]543)[C@@]2(C)[C@@H](O)C[C@H]1O` (stereo not given in full), with 124% (inactive); and `O=C1CC2OCC=C3CN4CC[C@]56c7ccccc7N1C5[C@H]2[C@H]3CC46` (stereo not given in full), with 121% (inactive).
Same read-out and setting: the value for `C=C1C2CC[C@H]3[C@]4(C)C[C@H](OC5OC(CO)C(OS(=O)(=O)O)C(OS(=O)(=O)O)C5OC(=O)CC(C)C)C[C@@H](C(=O)O)[C@H]4CC[C@]3(C2)[C@H]1O` (stereo not given in full) was 102% (inactive).
Consider `COc1ccc2c(c1OC)C(=O)O[C@@H]2[C@@H]1c2cc3c(cc2CCN1C)OCO3`, for which the activity remaining was 113% (inactive).
Take `C[C@H]1O[C@@H](O[C@H]2[C@@H](O)C[C@H](O[C@H]3[C@@H](O)C[C@H](O[C@H]4CC[C@]5(C)C6CC[C@]7(C)[C@@H](C8=CC(=O)OC8)CC[C@]7(O)C6CC[C@@H]5C4)O[C@@H]3C)O[C@@H]2C)C[C@H](O)[C@@H]1O` (stereo not given in full): the activity remaining is 121% (inactive).
Still for that read-out and setting: the value for `CCC(C)C(=O)O[C@H]1[C@H](O)C2C(CN3CC(C)CCC3[C@@]2(C)O)C2C[C@]34O[C@]5(O)C(OC(=O)C(C)(O)C(C)O)CC[C@@]3(C)C5C(OC(C)=O)[C@@H](OC(C)=O)C4[C@@]21O` (stereo not given in full) was 107% (inactive); that for `O=C(O)P(=O)(O)O` was 112% (inactive).
The same measure, in the same setting: the value for `c1cc2c(cc1[C@H]1OC[C@H]3[C@@H]1CO[C@H]3c1ccc3c(c1)OCO3)OCO2` was 120% (inactive); that for `C/C=C(\C)C(=O)O[C@H]1C[C@@H](OC(C)=O)[C@@]2(C(=O)OC)CO[C@@H]3C2[C@]12CO[C@](O)(C(=O)OC)[C@H]2[C@](C)(C12O[C@@]1(C)[C@H]1C[C@@H]2OC2OC=C[C@@]21O)[C@@H]3O` (stereo not given in full) was 89% (inactive); that for `CNC(C)[C@@H]1CC[C@@H](N)[C@@H](OC2[C@@H](N)C[C@@H](N)[C@H](OC3OC[C@](C)(O)[C@H](NC)[C@H]3O)[C@H]2O)O1` (stereo not given in full) was 116% (inactive).
`COc1ccc2c(c1OC)C(=O)O[C@H]2[C@H]1c2cc3c(cc2CCN1C)OCO3`: the activity remaining is 127% (inactive).
The same measure, in the same setting: the value for `O=c1ccc2c(O)c3ccoc3cc2o1` was 96.6% (inactive); that for `C[C@@H]1CC[C@@]2(NC1)O[C@H]1C[C@H]3C4CC=C5C[C@@H](O)CC[C@]5(C)C4CC[C@]3(C)C1[C@@H]2C` (stereo not given in full) was 118% (inactive).
On the same count and under the same terms, the value for `CC12CCCCC1(Br)[N+](=O)N2[O-]` (stereo not given) was 108% (inactive).
